Records with an inconclusive call do not appear. Activity calls are given as the source filed them. Calls come from the whole dose curve; as a rule, active = well fitted curve in the direction sought with a large enough effect; inconclusive = small, poorly fitted or top-dose-only effect, or another doubt; inactive = no such curve, though single readings can be large; an effect the other way counts as inactive or inconclusive.
Columns and labels:
HACAT = assay: qHTS assay to identify novel small-molecules to repurpose for Merkel cell carcinoma treatment (AID 1296009); details: MCC and control cell lines, CellTiter-Glo viability, 72 h; at 44.8 µM (top of the series) unless noted; note: nearly all actives have a fitted effect of over 60% in size
Summary of the method: (§1)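 72 hr, 37 degree celsius; NPC 8-pt / MIPE 11-pt dose response; compound pinned in DMSO; CellTiter-Glo, 10 min RT, luminescence; normalized to no-cell and DMSO controls.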

NIH3T3 = assay: as above; details: MCC and control cell lines, CellTiter-Glo viability, 72 h; at 44.8 µM (top of the series) unless noted
Summary of the method: as §1

C33A = assay: Primary qHTS to identify gynecologic anti-cancer compounds using libraries of approved drugs and bioactive compounds (AID 1345084); details: Gynecologic cancer cell panel viability, ATPlite luminescence, 48 h; series mostly up to 57.5 µM; note: % is set by controls: 0 for no effect and ±100 for the full control effect; nearly all actives have a fitted effect of over 55% in size
Summary of the method: (§2)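 Five-point cytotoxicity, 48 h drug exposure at 37 C, 5% CO2, on cells seeded 16 h beforehand. ATP content read by ATPlite luminescence.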

CAOV3 = assay: as above; details: Gynecologic cancer cell panel viability, ATPlite luminescence, 48 h; series mostly up to 57.5 µM
Summary of the method: as §2

CASKI = assay: as above; details: Gynecologic cancer cell panel viability, ATPlite luminescence, 48 h; series mostly up to 57.5 µM
Summary of the method: as §2

Es-2 = assay: as above; details: Gynecologic cancer cell panel viability, ATPlite luminescence, 48 h; series mostly up to 57.5 µM
Summary of the method: as §2

HeLa = assay: as above; details: Gynecologic cancer cell panel viability, ATPlite luminescence, 48 h; series mostly up to 57.5 µM
Summary of the method: as §2

Hek293T = assay: as above; details: Gynecologic cancer cell panel viability, ATPlite luminescence, 48 h, control line for the selectivity index; series mostly up to 57.5 µM
Summary of the method: as §2

JEG-3 = assay: as above; details: Gynecologic cancer cell panel viability, ATPlite luminescence, 48 h; series mostly up to 57.5 µM
Summary of the method: as §2

O=C(O)CC/C=C\C[C@H]1CO[C@@H](c2ccccc2Cl)O[C@H]1c1ccccc1O
inactive: outcome (HACAT) | outcome (NIH3T3) | Potency (C33A) | Potency (CAOV3) | outcome (CASKI) | Potency (Es-2) | Potency (HeLa) | Potency (Hek293T) | Potency (JEG-3)

NC[C@@H]1O[C@@H](O[C@@H]2[C@@H](O[C@@H]3O[C@H](CO)[C@@H](O)[C@H]3O)[C@H](O)[C@@H](N)C[C@H]2N)[C@@H](N)[C@H](O)[C@H]1O
inactive: outcome (HACAT) inactive [at 9.27 µM] | outcome (NIH3T3) inactive [at 9.27 µM] | activity change, negative = cytotoxicity (C33A) 8.18% [at 11.6 µM] | activity change, negative = cytotoxicity (CAOV3) 0.692% [at 11.6 µM] | activity change, negative = cytotoxicity (CASKI) 0.509% [at 11.6 µM] | activity change, negative = cytotoxicity (Es-2) 6.5% [at 11.6 µM] | activity change, negative = cytotoxicity (HeLa) 15.1% [at 11.6 µM] | activity change, negative = cytotoxicity (Hek293T) 17.2% [at 11.6 µM] | activity change, negative = cytotoxicity (JEG-3) 7.01% [at 11.6 µM]

C/C=C(\C)C(=O)OCC1OC(OCC2OC(OC3(CO)OC(CO)C(O)C3O)C(O)C(O)C2O)C(O)C(O)C1O (stereo not given)
inactive: outcome (HACAT) inactive [at 17.4 µM] | outcome (NIH3T3) inactive [at 17.4 µM] | Potency (C33A) | Potency (CAOV3) | outcome (CASKI) | Potency (Es-2) | Potency (HeLa) | Potency (Hek293T) | Potency (JEG-3)

O=C(C[C@@H]1C(C(=O)O)=CO[C@@H](O[C@@H]2O[C@H](CO)[C@@H](O)[C@H](O)[C@H]2O)/C1=C\CO)OCCc1ccc(O)c(O)c1
inactive: outcome (HACAT) inactive [at 17.4 µM] | outcome (NIH3T3) inactive [at 17.4 µM] | Potency (C33A) | Potency (CAOV3) | outcome (CASKI) | Potency (Es-2) | Potency (HeLa) | Potency (Hek293T) | Potency (JEG-3)

COc1cc(C)c(C(=O)NC2C(C)OC(OC3CCC(C)C4C3C=C(C)C3/C(C)=C\CC/C(C)=C/C5(C)C=C(C(=O)O)C(C)CC56OC(=O)/C(=C(\O)C34C)C6=O)C(O)C2(C)O)c(O)c1 (stereo not given)
inactive: outcome (HACAT) inactive [at 9.27 µM] | outcome (NIH3T3) inactive [at 9.27 µM] | activity change, negative = cytotoxicity (C33A) 8.62% [at 11.6 µM] | activity change, negative = cytotoxicity (CAOV3) 11.9% [at 11.6 µM] | activity change, negative = cytotoxicity (CASKI) 23.4% [at 11.6 µM] | activity change, negative = cytotoxicity (Es-2) -2.46% [at 11.6 µM] | activity change, negative = cytotoxicity (HeLa) 2.6% [at 11.6 µM] | activity change, negative = cytotoxicity (Hek293T) 9.94% [at 11.6 µM] | activity change, negative = cytotoxicity (JEG-3) 4.16% [at 11.6 µM]

Cc1occc(=O)c1O[C@@H]1O[C@H](CO)[C@@H](O)[C@H](O)[C@H]1O
inactive: outcome (HACAT) | outcome (NIH3T3) | Potency (C33A) | Potency (CAOV3) | outcome (CASKI) | Potency (Es-2) | Potency (HeLa) | Potency (Hek293T) | Potency (JEG-3)

CC[C@@H]1[C@H]2CCCCN3C(=O)C[C@H]([C@@H]4[C@H]1OC(=O)[C@H]4C)[C@@H]23
inactive: outcome (HACAT) | outcome (NIH3T3) | Potency (C33A) | Potency (CAOV3) | outcome (CASKI) | Potency (Es-2) | Potency (HeLa) | Potency (Hek293T) | Potency (JEG-3)

CC1(C)CC[C@]2(C(=O)O[C@@H]3O[C@H](CO[C@@H]4O[C@H](CO[C@@H]5O[C@H](CO)[C@H](O)[C@H](O)[C@H]5O)[C@@H](O)[C@H](O)[C@H]4O)[C@@H](O)[C@H](O[C@@H]4O[C@H](CO)[C@@H](O)[C@H](O)[C@H]4O)[C@H]3O)[C@H](O)C[C@]3(C)C(=CCC4[C@@]5(C)CC[C@H](O[C@@H]6OC[C@@H](O)[C@H](O)[C@H]6O)[C@@](C)(C(=O)O)C5CC[C@]43C)[C@@H]2C1 (stereo not given in full)
inactive: outcome (HACAT) inactive [at 9.27 µM] | outcome (NIH3T3) inactive [at 9.27 µM] | activity change, negative = cytotoxicity (C33A) 12.5% [at 6.55 µM] | activity change, negative = cytotoxicity (CAOV3) 1.69% [at 6.55 µM] | activity change, negative = cytotoxicity (CASKI) -1.12% [at 6.55 µM] | activity change, negative = cytotoxicity (Es-2) -9.51% [at 6.55 µM] | activity change, negative = cytotoxicity (HeLa) 2.81% [at 6.55 µM] | activity change, negative = cytotoxicity (Hek293T) -1.44% [at 6.55 µM] | activity change, negative = cytotoxicity (JEG-3) -1.76% [at 6.55 µM]

C=C1CC[C@@H]2C(C)(C)CCC[C@@]2(C)[C@@H]1CC/C(=C/C(=O)OC)COC(C)=O
inactive: outcome (HACAT) | outcome (NIH3T3) | Potency (C33A) | Potency (CAOV3) | outcome (CASKI) | Potency (Es-2) | Potency (HeLa) | Potency (Hek293T) | Potency (JEG-3)

COC(=O)c1c(CC=C(C)C)c(OC2OC(CO)C(O)C(O)C2O)c2ccccc2c1OC1OC(CO)C(O)C(O)C1O (stereo not given)
inactive: outcome (HACAT) inactive [at 17.4 µM] | outcome (NIH3T3) inactive [at 17.4 µM] | Potency (C33A) | Potency (CAOV3) | outcome (CASKI) | Potency (Es-2) | Potency (HeLa) | Potency (Hek293T) | Potency (JEG-3)

CC1(C)CC[C@]2(C(=O)O)CC[C@]3(C)C(=CCC4[C@@]5(C)C[C@H](O)[C@H](O[C@@H]6O[C@H](CO)[C@@H](O)[C@H](O)[C@H]6O)[C@@](C)(CO)C5[C@H](O)C[C@]43C)[C@@H]2C1 (stereo not given in full)
inactive: outcome (HACAT) inactive [at 17.4 µM] | outcome (NIH3T3) inactive [at 17.4 µM] | Potency (C33A) | Potency (CAOV3) | outcome (CASKI) | Potency (Es-2) | Potency (HeLa) | Potency (Hek293T) | Potency (JEG-3)

CCc1nnc(NS(=O)(=O)c2ccc(NC(=S)NC(=O)/C=C/c3ccc(F)cc3)cc2)s1
inactive: outcome (HACAT) | outcome (NIH3T3) | Potency (C33A) | Potency (CAOV3) | outcome (CASKI) | Potency (Es-2) | Potency (HeLa) | Potency (Hek293T) | Potency (JEG-3)

COC(=O)C(CC1(O)c2ccccc2N2C(=O)C(CC(C)C)NC21)n1cnc2ccccc2c1=O (stereo not given)
inactive: outcome (HACAT) inactive [at 17.4 µM] | outcome (NIH3T3) inactive [at 17.4 µM] | Potency (C33A) | Potency (CAOV3) | outcome (CASKI) | Potency (Es-2) | Potency (HeLa) | Potency (Hek293T) | Potency (JEG-3)

O=C(O)c1cccc(C(=O)CCC2OC(n3cnc4c(=O)[nH]cnc43)C(O)C2O)c1 (stereo not given)
inactive: outcome (HACAT) inactive [at 17.4 µM] | outcome (NIH3T3) inactive [at 17.4 µM] | Potency (C33A) | Potency (CAOV3) | outcome (CASKI) | Potency (Es-2) | Potency (HeLa) | Potency (Hek293T) | Potency (JEG-3)

CC(=O)c1ccc(O[C@@H]2O[C@H](CO[C@@H]3OC[C@@H](O)[C@H](O)[C@H]3O)[C@@H](O)[C@H](O)[C@H]2O)cc1
inactive: outcome (HACAT) inactive [at 17.4 µM] | outcome (NIH3T3) inactive [at 17.4 µM] | Potency (C33A) | Potency (CAOV3) | outcome (CASKI) | Potency (Es-2) | Potency (HeLa) | Potency (Hek293T) | Potency (JEG-3)

Source: PubChem BioAssay (NCATS)
